Source: PubChem
aSyn 5UTR act: Activators via SNCA 5'UTR binding, MLPCN; alpha-synuclein 5'UTR reporter, activators screen; activity score, % (tested at 7.5 µM), hits read low; 300,000 tested, 7.1% active; AID 1814; in the data active = activity score below about -60%
* hit, by the source's call. Not all results are given here.

SMILES	aSyn 5UTR act
Cc1ccc(OCCn2c(=O)sc3ccccc32)cc1	-115.3*
CCOC(=O)c1sc(-c2ccc(OC)cc2)cc1N	-158.4*
O=C(c1cc(-c2ccccc2O)on1)N1CCOCC1	-115.4*
COc1ccc(-n2c(C)c(C)c3c(NCCCO)ncnc32)cc1	-80.6*
Cc1ccc(NCC(=O)Nc2ccc(Br)cc2)cc1C	-126.0*
O=C(CC(=O)c1ccccc1)Nc1ccccc1	-110.3*
O=C(Nc1ccc(Cn2cccn2)cc1)c1ccc(COc2ccccc2Br)cc1	-107.4*
Cc1cnc(NC(=O)c2cc3c(s2)CCCC3)s1	65.4
COc1ccc(NC(=O)c2cc(C(C)C)on2)c(OC)c1	-244.5*
Cc1ccc(-c2noc(COc3ccccc3C)n2)cc1	-86.4*
c1ccc(-c2ccc(-c3nc(-c4ccccn4)no3)cc2)cc1	147.2
O=C(Nc1ccc2ccccc2n1)c1ccc(Cl)cc1	-145.0*
COc1ccc2c(c1)CC/C(=C/c1ccco1)C2=O	-160.4*
CN(C)CCC(=O)C(Cc1ccccc1)c1ccccc1 (stereo not drawn)	98.9
CN1CCN(/N=C/c2ccc(Br)cc2)CC1	-118.1*
CC(=O)c1sc(NC(=O)c2ccc(Cl)cc2)nc1C	-107.6*
Cc1ccc(-n2nc3ccc(NC(=O)/C=C/c4ccco4)cc3n2)cc1	-201.8*
O=C(CN1CCOCC1)N/N=C/C(Br)=C\c1ccccc1	-75.6*
Cc1ccc(/C=N/NC(=O)c2ccoc2C)o1	-137.4*
Oc1ccc(C2=NNC(=NCc3ccc4c(c3)OCO4)SC2)c(O)c1	-87.3*
COc1ccc(-c2csc(NC(=O)c3ccccc3F)c2C(=O)O)cc1	-89.5*
O=C(N/N=C/C(Br)=C/c1ccccc1)C1CC1	-195.2*
c1ccc2[nH]c(CSc3nc4ccccc4s3)nc2c1	-111.6*
COC(=O)c1sc(NC(=S)NC(=O)c2ccccc2F)nc1C	-151.8*
CC(=O)NC(=S)Nc1sc2c(c1C#N)CCCCC2	-119.5*
SMILES	aSyn 5UTR act
Cc1ccc(C(=O)CSc2nccn2-c2ccccc2)cc1	-94.8*
COc1ccc(NC(=O)c2cccn(CC=C(C)C)c2=O)cc1	-78.6*
CCOC(=O)Cc1csc(N/N=C\c2cccc(Br)c2)n1	-66.1*
NC(=O)c1ccc(NC(=O)C#Cc2ccccc2)cc1	-111.9*
Cc1cccc2c1cnn2C(=O)Nc1ccccc1Br	-125.1*
O=C(Nc1ccc2ccccc2n1)c1ccccc1Cl	-70.9*
O=C(Nc1ccc(S(=O)(=O)NC2=NCCCCC2)cc1)c1ccc([N+](=O)[O-])s1	-65.5*
COc1ccc(NC(=O)c2sc3nc(C)cc(C)c3c2N)cc1	-171.8*
O=C(Nc1ccc(Br)c(C(F)(F)F)c1)c1ccccc1	-90.1*
CCOc1ccc(/C=N/NC(=O)Nc2ccccc2)cc1	-119.6*
COc1ccc(NC(=O)Nc2nnc(-c3ccco3)s2)cc1	-108.3*
N#CCOc1ccccc1/C=C/c1nc2ccccc2c(=O)[nH]1	-115.2*
O=C(Nc1ccc(O)cc1)c1cc2ccccc2c(=O)s1	-114.2*
Oc1ccc(Br)cc1-c1cc(-c2ccccc2F)[nH]n1	-74.2*
CCc1cc2c(=O)c(-c3nc4ccccc4n3C)c(COCC(=O)O)oc2cc1O	-81.4*
COc1ccc(NC(=O)c2cnn(-c3ccccc3)c2C)cc1OC	-152.8*
CCOc1ccc2nc(NC(=O)C3CCN(C(=O)c4ccco4)CC3)sc2c1	-98.5*
COCCNC(=O)c1ccc2c3n(nc2c1)-c1ccc(Cl)cc1CO3	-164.0*
N#CC(C(=O)C12CC3CC(CC(C3)C1)C2)c1nc2ccccc2[nH]1 (stereo not drawn)	-73.7*
O=C1NC(c2ccccc2Cl)=N/C1=C/c1ccco1	-142.1*
Cc1ccc(-c2cnn(-c3ccccc3)c2N)cc1	-69.4*
CN(C)c1ccc(-c2nnc(-c3cccs3)o2)cc1	81.9
CN1CCN(CCCNC(=O)c2cc3c(=O)n(C)c4ccccc4c3s2)CC1	-73.8*
COc1cccc(C(=O)NC(=O)Nc2cc(C)on2)c1	-93.8*
Cc1ccc2nc(N(CCN(C)C)C(=O)c3ccc4c(c3)OCCO4)sc2c1	-110.3*
SMILES	aSyn 5UTR act
Cc1cccnc1NC(=S)NC(=O)c1cccs1	-398.5*
Cc1cc(C)c2c(N)c(-c3nc4ccccc4[nH]3)sc2n1	-130.8*
O=C(Nc1nc(=O)c2ccccc2s1)c1ccc(Cl)cc1	-140.3*
Cc1c(Cl)cnc(NC(=O)COC(=O)c2ccc3ncsc3c2)c1Cl	67.1
O=C(Nc1ccc(NC(=O)c2ccccc2Br)cc1)c1ccccc1	-84.5*
CC(=O)c1ccc(OCc2cc(C(=O)N(C)Cc3ccccn3)no2)cc1	-64.9*
CCCC(=O)Nc1ccc(-c2csc(-c3cccnc3)n2)cc1	-114.3*
Cn1c(C(=O)NCC2CCCO2)cc2oc3ccccc3c21 (stereo not drawn)	-187.9*
O=C(O)c1cccc(N/N=C/c2cccs2)c1	95.8
C=CCc1cccc(CNc2cnc3ccccc3c2)c1O	-94.5*
C/C(=N/NC(=O)c1ccc(C)s1)c1cccnc1	-70.4*
Cc1ccc(NC(=O)c2sc(N)nc2C)cc1	-185.4*
